# Experimental data reported in PubChem BioAssay AID1347165 (National Center for Advancing Translational Sciences (NCATS), 2019).
# Where “and” joins values, the source holds several entries; their conditions need not be identical. Equal entries are not always repeated. In all, about 220,000 compounds went through this assay and about 5,700 (2.6%) were called active. Roughly 18% stayed inconclusive and do not appear here. Calls come from the whole dose curve; as a rule, active = well fitted inhibition curve with a large enough effect; inconclusive = small, poorly fitted or top-dose-only effect; inactive = no such curve, though single readings can be large or run the other way. The list comes from a sample in which actives are over-represented; it also holds similar structures and randomly drawn compounds. Where a call stands in place of a potency, no number is given.
# Molecular target: Lysine-specific demethylase 5B (Homo sapiens) (UniProt Q9UGL1)
# Assay: Primary screen for KDM5B Histone Demethylases FDH-coupled qHTS; note: nearly all actives have a fitted effect of over 70% in size
# Details: FDH-coupled NADH fluorescence (FDH is formaldehyde dehydrogenase); series mostly up to 57.7 µM
# How it was run: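 Compound dilutions met 200 nM (final) KDM5BΔAP for 10 min at room temperature before substrate addition. The substrate mix held 12.5 µM H3K4me3 with cofactors 25 µM α-ketoglutarate and 50 µM Fe²⁺. NADH signal gain over 30 min defined activity.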
# Potency is the fitted concentration of half-maximal effect.
# Sequence of Lysine-specific demethylase 5B (Homo sapiens) (Q9UGL1 whole entry, looked up): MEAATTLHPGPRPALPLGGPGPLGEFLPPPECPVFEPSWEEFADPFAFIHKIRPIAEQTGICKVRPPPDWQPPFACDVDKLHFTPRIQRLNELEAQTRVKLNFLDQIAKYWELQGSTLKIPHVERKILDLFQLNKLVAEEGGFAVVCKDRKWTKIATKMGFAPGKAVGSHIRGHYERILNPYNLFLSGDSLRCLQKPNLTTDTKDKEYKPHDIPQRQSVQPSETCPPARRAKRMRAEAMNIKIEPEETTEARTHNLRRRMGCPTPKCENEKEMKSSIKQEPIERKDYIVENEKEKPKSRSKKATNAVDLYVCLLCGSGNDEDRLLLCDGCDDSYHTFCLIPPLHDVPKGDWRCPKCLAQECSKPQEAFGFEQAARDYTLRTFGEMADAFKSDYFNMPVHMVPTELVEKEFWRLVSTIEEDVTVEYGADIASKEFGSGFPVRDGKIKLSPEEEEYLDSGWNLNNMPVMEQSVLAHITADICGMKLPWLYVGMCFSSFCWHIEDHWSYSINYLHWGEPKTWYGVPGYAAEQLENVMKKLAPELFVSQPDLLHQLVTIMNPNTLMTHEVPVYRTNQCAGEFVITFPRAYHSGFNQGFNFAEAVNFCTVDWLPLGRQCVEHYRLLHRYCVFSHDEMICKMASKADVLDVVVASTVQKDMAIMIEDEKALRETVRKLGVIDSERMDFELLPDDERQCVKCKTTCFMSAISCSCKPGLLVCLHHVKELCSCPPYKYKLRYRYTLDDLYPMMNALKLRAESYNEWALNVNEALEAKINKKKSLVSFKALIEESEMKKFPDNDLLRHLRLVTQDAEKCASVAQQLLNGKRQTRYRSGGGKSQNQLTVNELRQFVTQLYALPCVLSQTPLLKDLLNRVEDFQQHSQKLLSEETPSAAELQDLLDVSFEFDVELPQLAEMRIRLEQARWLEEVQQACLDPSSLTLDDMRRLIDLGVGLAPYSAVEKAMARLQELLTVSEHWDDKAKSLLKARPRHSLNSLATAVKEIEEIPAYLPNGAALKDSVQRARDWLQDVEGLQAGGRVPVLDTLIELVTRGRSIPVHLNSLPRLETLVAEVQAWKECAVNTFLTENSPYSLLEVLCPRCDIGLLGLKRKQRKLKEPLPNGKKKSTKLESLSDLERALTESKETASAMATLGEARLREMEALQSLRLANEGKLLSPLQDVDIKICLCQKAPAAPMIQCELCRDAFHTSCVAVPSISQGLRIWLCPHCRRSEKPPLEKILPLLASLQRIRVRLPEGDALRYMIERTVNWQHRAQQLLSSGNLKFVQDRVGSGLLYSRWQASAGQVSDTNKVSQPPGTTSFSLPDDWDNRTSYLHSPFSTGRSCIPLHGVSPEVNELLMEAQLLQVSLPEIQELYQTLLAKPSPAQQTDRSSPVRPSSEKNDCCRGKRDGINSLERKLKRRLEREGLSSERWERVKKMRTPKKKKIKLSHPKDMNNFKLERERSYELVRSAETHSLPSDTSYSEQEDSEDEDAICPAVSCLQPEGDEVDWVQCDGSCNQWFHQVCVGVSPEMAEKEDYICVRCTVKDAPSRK
row,SMILES,Potency
1,COc1cccc(CNC(=O)N2CCN(Cc3ccc(Br)s3)CC2)c1,inactive
2,Fc1ccc(Cc2nc3nccc(-c4ccco4)n3n2)cc1,20 µM (active)
3,CC(CNC(=O)c1cc2ccccc2[nH]1)c1ccccc1 (stereo unspecified),inactive
4,CCN(CC)Cc1ccc(CNC(=O)C2CCN(c3nc4ccccc4o3)CC2)cc1,inactive
5,Cc1[nH]c2ccccc2c1C=O,inactive
6,CN(C)C(=O)c1ccc(OCc2coc(-c3cccc(F)c3)n2)cc1,inactive
7,Cc1cc(Nc2cccc(Cl)c2)n2nc(Cc3ccccc3)nc2n1,inactive
8,O=C(c1ccc2[nH]ccc2c1)N1CCN(S(=O)(=O)c2cccc3nonc23)CC1,inactive
9,CC(=O)N1CCN(C(=O)CCC(=O)N2CCC(c3noc4cc(F)ccc34)CC2)CC1,inactive
10,COc1ccc(CC(=O)NC(CCSC)c2nc3ccccc3[nH]2)cc1 (stereo unspecified),inactive
11,COc1ccccc1C(=O)N1CCC2(CC1)C(=O)Nc1ccccc12,inactive
12,CSc1ccc(CNC(=O)c2cc3c(s2)CCCC3)cc1,inactive
13,Cc1ccccc1C(=O)NCc1nc(-c2ccc(Cl)cc2)no1,inactive
14,Cc1nn2c(c1-c1ccccc1C(C)C)N(C(=O)c1cnccn1)CCC2,inactive
15,Cc1ccc(CN2CCC(Oc3cnc4c(ccn4CCN[S+](C)(=O)[O-])c3)CC2)c(F)c1,31.6 µM (active)
16,COc1ccc(CN2CCc3nc(C(=O)N4CCOCC4)oc3CC2)cc1OC,inactive
17,COc1ccc(NC(=O)C2CCCN(Cc3nc(-c4ccc(OC)c(OC)c4)no3)C2)cc1OC (stereo unspecified),inactive
18,Nc1nc(CCCNC(=O)C2NCCc3[nH]cnc32)cs1 (stereo unspecified),25.1 µM (active)
19,CC(C)Cc1nc2cccnc2n1C1CCN(S(=O)(=O)c2ccc(Cl)s2)CC1,inactive
20,O=C(CCc1ncc(-c2ccc(F)cc2)o1)NC1CCN(Cc2ccccc2)C1 (stereo unspecified),inactive
21,O=[N+]([O-])c1ccc(/C=N/OCc2cc(F)cc3cccnc23)cc1,inactive
22,O=C(c1ccco1)N1Cc2[nH]cnc2C[C@H]1c1nc(-c2ccncc2)no1,inactive
23,CC(=O)N1CCCC2(C1)CN(C)c1ccc(C(=O)NC3CC3)cc12 (stereo unspecified),25.1 µM (active)
24,CN(C)c1cccc(-c2cnc(Nc3ccc(N4CCOCC4)cc3)c3c2CCO3)c1,35.5 µM (active)
25,c1cc(-c2nc3ccncc3[nH]2)ccn1,126 µM (active) and 31.6 µM (active)
26,CC(NC(=O)c1ccco1)c1ccc(-c2ccccc2)cc1 (stereo unspecified),inactive

row,SMILES,Potency
1,N#CC(C#N)=C(Nc1ccc(Oc2ccccc2)cc1)C(F)(F)C(F)(F)F,inactive
2,O=C(O)CNS(=O)(=O)c1cccc(F)c1,inactive
3,O=C1Nc2cnccc2C2(CCN(C(=O)c3ccccc3F)C2)O1 (stereo unspecified),31.6 µM (active)
4,Cc1cccc(CN2CCc3nc(C(=O)Nc4ccc(Cl)cc4)oc3CC2)c1,31.6 µM (active)
5,Cc1cccc(N2C(=O)c3ccc(C(=O)Nc4cccc(C(=O)O)c4)cc3C2=O)c1,inactive
6,CC(C)=CC(=O)N1C[C@@H](NC(=O)Nc2ccc(F)cc2F)C[C@H]1C(=O)N[C@H](Cc1ccccc1)C(N)=O,inactive
7,Cc1cccc(N2CCN(C(=O)c3cc4n(n3)CC(c3ccc(Cl)cc3)OC4)CC2)c1 (stereo unspecified),inactive
8,COCCNC(=O)c1cc(-c2cccc(Cl)c2)on1,inactive
9,Cc1cc(Br)c(S(=O)(=O)NCCO)cc1C,inactive
10,Cc1nn(-c2ccc(C(C)C)cc2)c(C)c1[C@@H]1C=C[C@@H](NC(=O)Nc2ccccc2)C1,inactive
11,Cc1ccc(Nc2nnc(-c3ccc(C)c(S(N)(=O)=O)c3)c3ccccc23)c(C)c1,inactive
12,CCCNC(=S)NNC(=O)CCC,inactive
13,O=C1c2cnc(-c3ccccc3)nc2OCCN1c1ccccc1,inactive
14,CCN(CC)c1nc2ccccc2nc1C(=O)Nc1ccc(C)cc1C,inactive
15,c1cnc2nc(C3CCCCN3)[nH]c2c1 (stereo unspecified),inactive
16,CC(NC(=O)c1ccc(SC(F)(F)F)cc1)c1ccccn1 (stereo unspecified),inactive
17,Cc1cccc(C)c1NC(=O)CSc1nc2c(cc1C#N)CCCC2,inactive
18,CC(=O)N1CCN(c2cc(-c3noc([C@@H]4CCCN4Cc4ccccc4)n3)ccn2)CC1,35.5 µM (active)
19,Cc1cc(C)n(CC(=O)N2CCC3(CC2)NCCc2c3[nH]c3ccccc23)n1,inactive
20,O=C(Cc1ccc(F)cc1)N1CCCC(c2nn(-c3ccc(Cl)cc3)c(=O)[nH]2)C1 (stereo unspecified),inactive
21,Cc1c(-c2ccccc2)oc2c(C(=O)N3CCN(C(=O)c4ccccc4)CC3)cccc2c1=O,inactive
22,COc1cccc(-c2cc(C3CCN(C(=O)Nc4ccccc4C)CC3)[nH]n2)c1,inactive
23,Cc1cc(-c2cn(C)c(=O)n3cc(COc4ccccc4)nc23)ccn1,inactive
24,CNc1ncc(C(=O)N[C@@H]2COCC[C@@H]2OCc2c(C)noc2C)cn1,28.2 µM (active)
25,COCCN1C(=O)C(O)=C(C(=O)c2ccc(C)o2)C1c1ccc(O)c(OC)c1 (stereo unspecified),inactive
